Measured values as given in PubChem BioAssay AID686978 (National Center for Advancing Translational Sciences (NCATS), 2013).
In all, about 420,000 compounds went through this assay and about 64,000 (15%) were called active. About 27% were inconclusive and are not listed. These entries were drawn from the full list. Unmarked numbers belong to inactive results. Calls follow the shape of the dose curve; as a rule, active = well fitted inhibition curve with a large enough effect; inconclusive = small, poorly fitted or top-dose-only effect; inactive = flat fitted curve, though single readings scatter.

Test: qHTS for Inhibitors of human tyrosyl-DNA phosphodiesterase 1 (TDP1): qHTS in cells in absence of CPT; also: nearly all actives have a fitted effect of over 55% in size
Details: DT40 Tdp1-/- hTDP1 cells, no CPT, ATP luminescence, 48 h; activity change, negative = growth inhibition: at 46.2 µM (top of the series)
In short: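 Compound effects on proliferation are scored in DT40 Tdp1-/-;hTDP1 cells in the absence of CPT. ATP levels (CellTiter-Glo luminescence) are recorded after a ≥48 hr, 37 °C incubation.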
% is scaled to controls: 0 for no effect and ±100 for the full control effect; potency is read from the fitted curve at half-maximal effect.

SMILES | activity change, negative = growth inhibition [%] | Potency
CN(C(=O)c1cccc(NC(=O)C2CCN(C(=O)OC(C)(C)C)CC2)c1)C1CCC1 | -24.9 | 
O=C(c1ccc2c(c1)OCO2)N1CCN(C(=O)c2ccco2)CC1 | 2.81 | 
Cc1ccnc(NS(=O)(=O)c2ccc(NC(=O)c3oc4ccccc4c3C)cc2)n1 | 0.414 | 
CCOC(=O)/C=c1\s/c(=C\c2ccc(C#N)cc2)c(=O)n1CC(=O)Nc1cccc(C)c1C |  | 5.17 µM (active)
COc1ccc(CNC(=O)C(=O)NCC2OCCN2C(=O)c2ccc(OC)cc2)cc1 (centres undefined) | -16.3 | 
O=C(CSc1nnc(-c2ccncc2)n1C1CCCCC1)Nc1ccccc1 | -10.6 | 
NC(=O)c1ccc(-c2csnn2)cc1 | -0.292 | 
Cc1ccc(NC(=O)CN(C)C(=O)c2ccc(Cl)c(S(=O)(=O)NCc3ccco3)c2)cc1 | 11.9 | 
Cc1ccc(C(=O)NC(=S)Nc2ccc3[nH]c(=O)[nH]c3c2)cc1C | 3.34 | 
Cc1ccc(CNC(=O)CCNS(=O)(=O)c2ccc(Br)s2)cc1 | -15.4 | 
CCCCCn1c(=O)[nH]c2cc(C(=O)Nc3cc(C)cc(C)c3)ccc2c1=O |  | 4.61 µM (active)
O=C(N/N=C/c1cccc(OCc2ccccc2)c1)c1ccc(Br)o1 | -15.6 | 
COc1ccccc1CNC(=O)c1ccc(SC)cc1OC |  | 15.8 µM (active)
O=C1c2ccccc2C(=O)N1c1cccc2ccccc12 | -3.87 | 
CCCOCC(O)CC(CC)C(=O)NNC(=S)Nc1ccccc1 (centres undefined) | -4.64 | 
COc1ccc(C(C)=O)cc1CSc1nc2nc(C)cc(C)n2n1 | -4.09 | 
C=CCNC(=O)COc1coc(CN2CCN(Cc3ccccc3)CC2)cc1=O | 16.1 | 
CC1CN(S(=O)(=O)c2ccc(C(=O)NN3CCN(C)CC3)cc2)CC(C)O1 (centres undefined) | 4.66 | 
Cn1ccsc1=NC(=O)c1cc(S(=O)(=O)N2CCOCC2)ccc1Cl | 1.11 | 
CCOc1ccc(CN(C)C(=O)c2ccc(=O)[nH]c2)cc1 | -19.3 | 
COC(=O)c1ccc(NC(=O)CSc2nnc(-c3ccncc3)n2C)cc1 | -0.574 | 
COc1cc2nc(NCC(C)c3ccccc3)n3nc(-c4ccccc4)nc3c2cc1OC (centres undefined) |  | 13 µM (active)

SMILES | activity change, negative = growth inhibition [%] | Potency
Cc1ccc(C(=O)N2CCN(S(=O)(=O)N3CCOCC3)CC2)cc1 | -0.232 | 
O=C(O)CSc1nccc2ccccc12 | -14.4 | 
O=C(NC1CCCC1)C1CC(=O)N(c2ccc(F)cc2)C1 (centres undefined) | -12.7 | 
COCCN(C(=O)CCC(=O)Nc1nccs1)C(C(=O)NCCC(C)C)c1ccc(F)cc1 (centres undefined) | -22.3 | 
Cc1ccccc1C1=NC(C(F)(F)F)(C(F)(F)F)c2c(n(-c3ccc(F)cc3)c(=O)[nH]c2=O)N1 |  | 23.1 µM (active)
CC(=O)N1CCN(C(=O)Nc2cccc(C(F)(F)F)c2)CC1 | -15.5 | 
O=C(COC(=O)c1ccccc1)Nc1ccccc1Sc1ccccc1 | -7.36 | 
COc1ccc2c(c1OC)C(=O)OC2c1c(O)nc(SC)n(-c2ccccc2)c1=O (centres undefined) | 2.17 | 
COc1ccccc1-n1c(-c2cc(-c3ccco3)[nH]n2)n[nH]c1=S | -5.33 | 
O=C(NCCN1CCN(Cc2ccccc2)CC1)c1cc2c(=O)[nH]c3ccccc3c2s1 |  | 25.9 µM (active)
O=C(CSc1nnc(-c2ccc([N+](=O)[O-])cc2)o1)Nc1ccccn1 | -7.37 | 
C=CCOC(=O)c1ccccc1C(=O)OCC=C | -12.2 | 
O=C(NC1CCN(Cc2ccccc2)CC1)c1ccc(Oc2cc(Cl)cc(Cl)c2)o1 |  | 18.4 µM (active)
O=C(COC(=O)C12CC3CC(CC(O)(C3)C1)C2)NC12CC3CC(CC(C3)C1)C2 | -25.9 | 
OC(COCc1ccco1)CN1CCN(c2ccccc2)CC1 (centres undefined) | -2.82 | 
COc1ccc(C)cc1NC(=O)CCCN1C(=O)NC(C)(C)C1=O | 7.84 | 
Cn1cc[n+](C)c1COc1ccc(C=O)cc1 | 2.67 | 
COc1ccc(C(=O)/C=C/c2cccnc2)c(OC)c1 |  | 18.4 µM (active)
Cc1cc(C)cc(NC(=O)Cc2csc(C)n2)c1 | -0.897 | 
COc1ccc(Cl)cc1NC(=O)COc1ccc2c(c1)OCO2 | -1.31 | 
Cc1cc(C)n2nc(C(=O)N3CCN(Cc4ccc5c(c4)OCO5)CC3)nc2n1 | -14.8 | 
Cc1nnc(N2CCCC(C(=O)NCCN(C)C)C2)c2nn(-c3ccccc3)c(C)c12 (centres undefined) | -18 | 

SMILES | activity change, negative = growth inhibition [%] | Potency
O=C(CSc1cccc[n+]1[O-])c1ccc(-c2ccccc2)cc1 |  | 0.82 µM (active)
O=C(c1ccco1)N1CCC[C@@]2(CCN(Cc3nccs3)C2)C1 | -12.2 | 
CC(OC(=O)CNC(=O)c1ccco1)C(=O)Nc1ccc(Cl)cn1 (centres undefined) | -3.04 | 
COc1cccc(/C=C/C(=O)OCC(=O)N2CCN(c3ccccc3)CC2)c1 | -8.54 | 
Cc1ccc(O)c(NC(=O)c2cc(-c3ccc(F)cc3)no2)c1 | -20.1 | 
CCOC(=O)c1cc2occc2n1CC(=O)NC1CCC(C)CC1 (centres undefined) | -7.14 | 
CNc1[nH]ncc1[N+](=O)[O-] | -6.95 | 
O=c1cc(Cl)c2ccccc2n1-c1ccccc1 | -3.55 | 
CCOc1ccc(/C=C/C(=O)OCC(=O)c2ccccc2OC)cc1OC |  | 20.6 µM (active)
CCOC(=O)[C@H](CCc1ccccc1)N[C@@H](C)C(=O)N1CC2(C[C@H]1C(=O)O)SCCS2 | -5.18 | 
Cc1ccc(OC(=O)CSc2nnc(-c3cccs3)o2)cc1 | 2.81 | 
Cc1c(Cc2ccccc2)c(=O)oc2cc(OCC(N)=O)ccc12 | -13.9 | 
CCOc1cccc(C(=O)Nc2nnc(S(=O)(=O)N(C)c3ccc(C)cc3)s2)c1 |  | 23.1 µM (active)
CCC(=O)c1ccc(OCC(=O)Nc2ccc(N3CCCCC3)cc2)cc1 |  | 20.6 µM (active)
Cc1nn(CC(=O)N2CCCCC2)c(=O)c2nn(-c3ccccc3)c(C)c12 | 40.7 | 
COc1ccc(CN2CCc3nc(Nc4ccccc4)ncc3C2)c(OC)c1OC |  | 20.6 µM (active)
CCCCC(=O)NC(c1ccc(OC)c(OC)c1)c1ccc2cccnc2c1O (centres undefined) |  | 3.26 µM (active)
Cc1cc(Cl)ccc1C(=O)C1CCCN(C(=O)c2nonc2C)C1 (centres undefined) | -26.4 | 
N#Cc1nc(/C=C/c2ccc(F)cc2)oc1NCc1ccc(F)cc1 | -24.3 | 
COc1ccc(NC(=O)Nc2ccc3nc(C)c(C)nc3c2)cc1 | -20.1 | 
